Measured values: PubChem BioAssay AID1159580 (chemical genetic matrix, 2015)
Where “and” joins values, the source holds several entries; their conditions need not be identical. Identical values can stand only once. Out of some 5,500 compounds screened, about 2,000 (36%) were called active. Inconclusive results (about 18%) are left out. Cut-off read from the data, not from the text of the source: active = normalized growth mostly below about 0.91 (no sharp cut-off); inconclusive = no clear call, values can overlap the other calls; inactive = mostly above about 0.92. Some of the results follow.

Assay: chemical genetic growth profiling, strain panel (AID 1159580);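 note: tested at 20 µM; growth read once vehicle control cultures reached saturation at 30 °C; 1 = growth at the plate median or of vehicle wells; lower values mean less growth of the strain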
Settings: S. cerevisiae deletion strains, growth OD

Measured: normalized growth

O=C(O)CCC(=O)OC[C@@H](NC(=O)C(Cl)Cl)[C@H](O)c1ccc([N+](=O)[O-])cc1
inactive: locus YAL021C, strain ccr4, stronger effect = lower value 0.99 | locus YAL026C, strain drs2, stronger effect = lower value 0.993 | locus YAL030W, strain snc1, stronger effect = lower value 0.981 | locus YBL061C, strain skt5, stronger effect = lower value 0.971 | locus YBR009C, strain hhf1, stronger effect = lower value 0.956 | locus YBR021W, strain FUR4, stronger effect = lower value 1.02 | locus YBR023C, strain chs3, stronger effect = lower value 0.976 | locus YBR171W, strain sec66, stronger effect = lower value 0.962 | locus YBR229C, strain ROT2, stronger effect = lower value 0.951 | locus YBR231C, strain swc5, stronger effect = lower value 1 | locus YBR279W, strain paf1, stronger effect = lower value 0.989 | locus YCL011C, strain gbp2, stronger effect = lower value 0.942 | locus YCL016C, strain dcc1, stronger effect = lower value 0.953 | locus YCL029C, strain bik1, stronger effect = lower value 0.986 | locus YCL061C, strain MRC1, stronger effect = lower value 0.981 | locus YCL069W, strain vba3, stronger effect = lower value 0.982 | locus YCR088W, strain abp1, stronger effect = lower value 0.986 | locus YDL005C, strain med2, stronger effect = lower value 0.984 | locus YDL035C, strain GPR1, stronger effect = lower value 0.974 | locus YDL040C, strain nat1, stronger effect = lower value 0.996 | locus YDL074C, strain BRE1, stronger effect = lower value 0.98 | locus YDL101C, strain DUN1, stronger effect = lower value 0.995 | locus YDL134C, strain PPH21, stronger effect = lower value 0.964 | locus YDL185W, strain tfp1, stronger effect = lower value 0.96 | locus YDL192W, strain arf1, stronger effect = lower value 0.979 | locus YDR001C, strain nth1, stronger effect = lower value 0.975 | locus YDR069C, strain doa4, stronger effect = lower value 1.01 | locus YDR101C, strain arx1, stronger effect = lower value 0.963 | locus YDR137W, strain rgp1, stronger effect = lower value 0.963 | locus YDR150W, strain NUM1, stronger effect = lower value 0.982 | locus YDR159W, strain sac3, stronger effect = lower value 0.997 | locus YDR162C, strain NBP2, stronger effect = lower value 0.93 | locus YDR195W, strain ref2 1 | locus YDR297W, strain sur2, stronger effect = lower value 0.964 | locus YDR318W, strain mcm21, stronger effect = lower value 0.99 | locus YDR334W, strain swr1, stronger effect = lower value 0.945 | locus YDR335W, strain msn5, stronger effect = lower value 0.973 | locus YDR388W, stronger effect = lower value 0.983 | locus YDR392W, strain spt3, stronger effect = lower value 0.914 | locus YDR502C, strain sam2, stronger effect = lower value 0.991 | locus YEL003W, strain gim4, stronger effect = lower value 0.982 | locus YEL037C, strain rad23, stronger effect = lower value 0.991 | locus YEL061C, strain CIN8 (second series), stronger effect = lower value 0.987 | locus YEL061C, strain CIN8, stronger effect = lower value 0.988 | locus YER015W, strain faa2, stronger effect = lower value 0.989 | locus YER016W, strain bim1, stronger effect = lower value 0.988 | locus YER110C, stronger effect = lower value 0.964 | locus YER111C, strain swi4, stronger effect = lower value 0.982 | locus YER155C, strain BEM2 (second series), stronger effect = lower value 1.04 | locus YER155C, strain BEM2, stronger effect = lower value 0.989 | locus YER167W, strain BCK2, stronger effect = lower value 0.997 | locus YFR010W, strain ubp6, stronger effect = lower value 0.979 | locus YGL078C, strain dbp3, stronger effect = lower value 0.995 | locus YGL167C, strain pmr1, stronger effect = lower value 0.974 | locus YGL173C, strain kem1, stronger effect = lower value 0.967 | locus YGL227W, strain vid30, stronger effect = lower value 0.977 | locus YGL240W, strain doc1, stronger effect = lower value 1 | locus YGL248W, strain PDE1, stronger effect = lower value 1.01 | locus YGL253W, strain hxk2, stronger effect = lower value 0.968 | locus YGR135W, strain pre9, stronger effect = lower value 1.03 | locus YGR229C, strain SMI1, stronger effect = lower value 0.969 | locus YGR252W, strain gcn5, stronger effect = lower value 1.07 | locus YHR013C, strain ard1, stronger effect = lower value 0.955 | locus YHR027C, strain rpn1, stronger effect = lower value 0.956 | locus YHR030C, strain SLT2, stronger effect = lower value 0.974 | locus YHR079C, strain IRE1 (second series), stronger effect = lower value 0.989 | locus YHR079C, strain IRE1, stronger effect = lower value 0.961 | locus YHR094C, strain hxt1, stronger effect = lower value 0.979 | locus YHR129C, strain ARP1, stronger effect = lower value 0.982 | locus YHR142W, strain chs7, stronger effect = lower value 0.926 | locus YHR200W, strain rpn10, stronger effect = lower value 0.981 | locus YIL066C, strain RNR3, stronger effect = lower value 0.947 | locus YIL073C, strain SPO22, stronger effect = lower value 0.988 | locus YIL125W, strain kgd1, stronger effect = lower value 0.983 | locus YIR030C, strain dcg1, stronger effect = lower value 0.98 | locus YJL092W, strain hpr5, stronger effect = lower value 0.981 | locus YJL095W, strain BCK1 (second series), stronger effect = lower value 0.972 | locus YJL095W, strain BCK1, stronger effect = lower value 1.04 and 0.971 | locus YJL115W, strain asf1, stronger effect = lower value 0.969 | locus YJL129C, strain trk1, stronger effect = lower value 0.968 | locus YJL134W, strain LCB3, stronger effect = lower value 0.982 | locus YJL154C, strain vps35, stronger effect = lower value 0.975 | locus YJL164C, strain tpk1, stronger effect = lower value 0.968 | locus YJL166W, strain qcr8, stronger effect = lower value 0.964 | locus YJL168C, strain set2, stronger effect = lower value 0.983 | locus YJL187C, strain SWE1 (second series), stronger effect = lower value 1 | locus YJL187C, strain SWE1, stronger effect = lower value 0.975
